Broadly, the AC50 is the concentration giving half of the maximal activity seen.

Where “and” joins values, the source holds several entries; their conditions need not be identical. Identical values can stand only once. Calls of active or inactive are those of the source. How the source made its calls: active means hit-call score of the fitted dose curve at least 0.9, where 1 is the maximum; inactive means score below 0.9.

E-selectin (Homo sapiens), sequence (P16581 whole entry, looked up): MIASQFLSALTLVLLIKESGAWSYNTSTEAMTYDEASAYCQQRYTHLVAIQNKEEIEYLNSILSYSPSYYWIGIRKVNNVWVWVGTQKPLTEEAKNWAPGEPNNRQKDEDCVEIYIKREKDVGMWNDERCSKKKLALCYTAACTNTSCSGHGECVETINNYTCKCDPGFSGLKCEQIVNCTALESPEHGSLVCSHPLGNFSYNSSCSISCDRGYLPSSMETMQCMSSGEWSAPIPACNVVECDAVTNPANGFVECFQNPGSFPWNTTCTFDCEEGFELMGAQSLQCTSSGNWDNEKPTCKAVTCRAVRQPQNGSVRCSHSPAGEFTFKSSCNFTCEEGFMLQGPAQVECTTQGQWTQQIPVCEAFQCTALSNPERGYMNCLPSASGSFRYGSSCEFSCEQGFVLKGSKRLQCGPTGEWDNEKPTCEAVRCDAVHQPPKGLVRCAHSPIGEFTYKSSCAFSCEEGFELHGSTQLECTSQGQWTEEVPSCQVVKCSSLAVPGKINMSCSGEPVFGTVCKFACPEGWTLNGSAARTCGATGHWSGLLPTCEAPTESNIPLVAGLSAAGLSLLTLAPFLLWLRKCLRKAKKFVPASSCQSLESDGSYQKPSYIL

Read-out in the assay: E-selectin (Homo sapiens) (UniProt P16581)
Put plainly: BSK_3C_Eselectin: BioMAP Diversity Plus: 3C Assay for Eselectin Biomarker Activity (AID 2283015). As to conditions: primary human endothelial cells (HUVEC); actives raise or lower the signal. On the procedure:
BSK_3C is a cell-based, multiplexed-readout assay that uses umbilical vein endothelium, a human vascular primary cell, with measurements taken at 24 hours after chemical dosing in a 96-well plate.BSK_3C_Eselectin is an assay component measured in the BSK_3C assay. It measures E-selectin antibody related to regulation of gene expression using ELISA technology.Data from the assay component BSK_3C_Eselectin was analyzed into 1 assay endpoint. This assay endpoint, BSK_3C_Eselectin, was analyzed with bidirectional fitting relative to DMSO as the negative control and baseline of activity. Using a type of binding reporter, gain or loss-of-signal activity can be used to understand changes in the signaling as they relate to the gene SELE. Furthermore, this assay endpoint can be referred to as a primary readout, because this assay has produced multiple assay endpoints where this one serves a signaling function. To generalize the intended target to other relatable targets, this assay endpoint is annotated to the cell adhesion molecules intended target family, where the subfamily is selectins.
The levels of cell surface (or secreted, indicated by the prefix "s") biomarker endpoints were measured by ELISA. Overt cytotoxicity to cells in confluent adherent cultures (all systems other than the BT system) was assessed by measuring total protein levels using sulforhodamine B (SRB) staining in parallel cultures at the time of biomarker measurements, indicated as SRB endpoints. For proliferation assays for adherent cell types, individual cell types are cultured at sub-confluence and relative cell numbers quantified by SRB staining at time points optimized for each system (48 h: 3C and CASM3C systems; 72 h: BT and HDF3CGF systems; 96 h: SAg system). SRB was performed by staining cells with 0.1% SRB after fixation with 10% TCA and reading wells at 560 nm.Viability and proliferation of PBMC (T cells) was quantified by Alamar Blue reduction for the SAg and BT systems. For PBMC viability (referred to as PBMC Cytotoxicity within the assay endpoint names), cells were plated (75,000/well in a 96-well plate) and then chemical samples added for 1 h before addition of activators, SEB and TSST-1 (20 ng/mL final concentration each). Cells were incubated for 90 h. Then, Alamar Blue (20 uL/well) (Invitrogen, Cat DAL1100) was added for 6 h, and the plates were read with a fluorescence microplate reader at 546/580 nm (excitation/emission). For PBMC proliferation, cells were plated and activated as above but incubated for only 16 h prior to addition of Alamar Blue. Plates were read after 6 h.
As for `CC(C)C(=O)OCCc1ccccc1`, the outcome was inactive.

In the case of `CC1(C)CC(O)CC(C)(C)N1[O]`, the AC50 was 0.0621 µM (active).

Regarding `CCOC(=O)/C=C\C(=O)OCC`, the result was inactive.

For the compound `C=CC(=O)NCOCCCC`, the result was inactive.

On to `CCC1(C)C(=O)N(Cl)C(=O)N1Cl` (stereo not given), for which the outcome was inactive.

With `CC(C)CCCCCOC(=O)CS`, the outcome was inactive.

Take `CCCCCCC=O`: the outcome was inactive.

As to `c1ccc2sc(SSN3CCOCC3)nc2c1`, the AC50 was 11.8 µM (active).

For the compound `CC1=CC=C(C(C)C)CC1`, the outcome was inactive.

With `C=CC(=O)OCC(C)OCC(C)OCC(C)OC(=O)C=C` (stereo not given), the AC50 is 11 µM (active).

As for `C1CNCCN1`, the outcome was inactive.

Regarding `CCCCCCCCCCCC(C)=O`, the AC50 is 33.7 µM (active).

Turning to `O=C(O)C(F)(F)C(F)(F)C(F)(F)C(F)(F)C(=O)O`, the result was inactive.

With `Oc1c(Cl)cc(Cl)c(Cl)c1Cl`, the AC50 is 27.7 µM (active).

Regarding `CC(Cl)COP(=O)(OCC(C)Cl)OCC(C)Cl` (stereo not given), the outcome was inactive.

For the compound `C=CCCCCCCCCC=O`, the result was inactive.

Consider `CCOC(=O)C1=NN(c2ccc(Cl)cc2Cl)C(C)(C(=O)OCC)C1` (stereo not given), for which the outcome was inactive.

In the case of `Oc1ccccc1Cc1ccccc1O`, the result was inactive.

Consider `Fc1ccc(Br)cc1`, for which the result was inactive.

For `CCCCCCCCCCCC(=O)N(C)CC(=O)O`, the outcome was inactive.

For `C=CC(=O)NC(C)(C)C`, the result was inactive.

For the compound `O=C1CCCCCCCCCCCN1`, the result was inactive.

On to `CC(CCC(=O)O)(c1ccc(O)cc1)c1ccc(O)cc1`, for which the result was inactive.

Regarding `CC(C)[N+](C)(CCOC(=O)C1c2ccccc2Oc2ccccc21)C(C)C`, the result was inactive.

Turning to `Clc1cc(Cl)c(Cl)c(Cl)c1Cl`, the outcome was inactive.

Consider `Nc1nc(N)nc(-c2ccccc2)n1`, for which the outcome was inactive.

Take `O=C(Oc1ccccc1)c1ccccc1C(=O)Oc1ccccc1`: the outcome was inactive.

`CCNc1nc(NC(C)(C)C)nc(OC)n1`: the result was inactive.

Turning to `Cc1c(O)cccc1O`, the result was inactive.

As to `CCCCC1C(=O)N(c2ccccc2)N(c2ccccc2)C1=O`, the outcome was inactive.

In the case of `C=C(C)C(=O)OCCCCCCCCCCCC`, the outcome was inactive.

In the case of `CCOC(=O)C1=NOC(c2ccccc2)(c2ccccc2)C1`, the result was inactive.

Turning to `COc1ccc(C(=O)c2ccccc2)c(O)c1`, the outcome was inactive.

Turning to `COc1ccc(C(=O)/C(Br)=C\C(=O)O)cc1`, the AC50 was 15.2 µM (active) and 20 µM (active).

For `Oc1ccc(/C=C/c2cc(O)cc(O)c2)cc1`, the result was inactive.

As for `CC(c1cc(C(C)(C)C)cc(C(C)(C)C)c1O)c1cc(C(C)(C)C)cc(C(C)(C)C)c1O`, the AC50 was 1.21 µM (active).

On to `Nc1cccc(N)n1`, for which the result was inactive.

As to `CCN1CN(CC)CN(CC)C1`, the outcome was inactive.

Consider `Nc1ccc(C(=O)O)cc1`, for which the outcome was inactive.

In the case of `Cc1ccc([N+](=O)[O-])cc1N`, the result was inactive.
